Source: PubChem BioAssay (NCI)
This is part of a sample that, as a whole, favours compounds with a hit. Of some 83,000 tested, about 20% had one in any assay.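 Results are percent growth after 48 hours of single-concentration exposure. 100 means growth as in untreated cells, lower positive values show inhibition; negative values down to -100 show cell death.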 Values without a mark were called inactive. The source made the active and inactive calls. The calls were made as follows: active = growth percent below 10; inactive = the rest.

Experiments:
Test in all cases: NCI-60 one-dose screen, 48 h (100 = growth as untreated, 0 = no growth, -100 = all killed)
Conditions in all cases: 10 µM unless noted
DU-145 prostate = tested on: DU-145 prostate
K-562 leukemia = tested on: K-562 leukemia
MALME-3M melanoma = tested on: MALME-3M melanoma
MDA-MB-231 breast = tested on: MDA-MB-231 breast
RXF 393 renal = tested on: RXF 393 renal
SF-268 CNS = tested on: SF-268 CNS
SF-295 CNS = tested on: SF-295 CNS
SF-539 CNS = tested on: SF-539 CNS
UACC-257 melanoma = tested on: UACC-257 melanoma
M14 melanoma = tested on: M14 melanoma

| Compound | growth (DU-145 prostate) | growth (K-562 leukemia) | growth (MALME-3M melanoma) | growth (MDA-MB-231 breast) | growth (RXF 393 renal) | growth (SF-268 CNS) | growth (SF-295 CNS) | growth (SF-539 CNS) | growth (UACC-257 melanoma) | growth (M14 melanoma) |
| --- | --- | --- | --- | --- | --- | --- | --- | --- | --- | --- |
| CC(Nc1c(C#N)cnc2ccc(-c3cncc(-c4n[nH]c(=O)o4)c3)cc12)c1ccccc1 (stereo not given) | 8.39% (active) | 28.5% | -8.08% (active) | 17.2% | -24% (active) | 12.2% | -7.24% (active) | -12.8% (active) | 34.2% | 18.7% |
| COc1ccc([C@H]2C(=O)N(c3cc(OC)c(OC)c(OC)c3)[C@@H]2c2ccc(OC)c(O)c2)cc1 | 16.7% | 9.93% (active) | 67.8% | 17.5% | 6.67% (active) | 29.1% | 18.5% | -1.89% (active) | 58.1% | 4.54% (active) |
| C#CCOc1ccc(/C=N/Nc2nc(-c3ccc(OC)cc3)cs2)cc1 | 78.7% | 47.7% | 83.9% | 91.3% | 99.1% | 87.2% | 66.8% | 97.3% | 76.1% | 93.1% |
| COc1ccc(-c2c(C(N)=O)c(N)n(Cc3nc4ccccc4[nH]3)c(=O)c2C#N)c(OC)c1 | 112% | 101% | 93.2% | 92.1% | 117% | 102% | 104% | 97.9% | 112% | 102% |
| Clc1cccc(/C=N/Nc2nc(N/N=C/c3cccc(Cl)c3)nc(N3CCCCC3)n2)c1 | 94.6% | 83% | 109% | 116% | 93.4% | 92% | 93% | 105% | 111% | 95.3% |
| CCCC/C(=C\c1ccc(O)c(O)c1)C(=O)NC(Cc1ccccc1)C(=O)C(=O)NCCc1ccc(OC)cc1 (stereo not given) | 104% | 91.5% | 101% | 92.1% | 96% | 92% | 97.8% | 91.6% | 100% | 95% |
| Cn1cc(-c2nn3cc(-c4ccncc4)nc3s2)c2cc(F)ccc21 | 90.8% | 19.7% | 65.5% | 63.3% | 88% | 94.8% | 96.7% | 87% | 111% | 93.4% |
| Fc1ccc(-c2cn3c(-c4c[nH]c5ccc(Br)cc45)csc3n2)cc1 | 67.4% | 90.3% | 51.4% | 15.5% | 79.6% | 50.9% | 64.1% | 34.3% | 93.5% | 67.4% |
| C#CCN(C)CCCOc1ccc(NCc2ccc(/C=C/C(=O)NO)cc2)cc1Cl | 13.7% | 15.3% | 4.84% (active) | 16.1% | -56.2% (active) | 12.9% | -65.5% (active) | -7.77% (active) | 21% | 0.456% (active) |
| NS(=O)(=O)c1nnc(/N=C/c2c(O)[nH]c3ccccc23)s1 | 114% | 110% | 109% | 92.3% | 118% | 102% | 99.2% | 96.3% | 107% | 94% |
| CCOC(=O)C(=O)Nc1ccc2c(ccn2C(=O)c2cccc(F)c2)c1 | 67.7% | 101% | 102% | 107% | 104% | 99% | 92% | 91.5% | 99.1% | 95.3% |
| COc1ccc(C(=NNS(=O)(=O)c2ccc(C)cc2)c2ccccc2)cc1OC | 103% | 94.3% | 87.7% | 91.2% | 105% | 95.5% | 87.7% | 105% | 96.5% | 102% |
| COC(=O)c1cccc(NC2=C(Cl)C(=O)C(C)=C(C)C2=O)c1 | 110% | 5.25% (active) | 95.8% | 36.5% | 104% | 97.4% | 108% | 99.3% | 108% | 92.3% |
| CN1CC[C@@H]2[C@@]3(C)CC[C@H](O)C(C)(C)[C@@H]3CC[C@@]2(C)[C@]2(C)CC[C@@]3(CO)CCC(C)(C)C[C@@H]3C12 (stereo not given in full) | 103% | 21.5% | 84.3% | 85% | 77.2% | 96.7% | 104% | 74.9% | 49.1% | 58.6% |
| C#Cc1cc(OC)c(C(=O)Nc2ccc(F)cc2C(=O)Nc2cccc(S(=O)(=O)C(F)(F)F)c2)cn1 | 46.8% | 5.65% (active) | -33.4% (active) | -24.4% (active) | -1.43% (active) | -38.1% (active) | -83.2% (active) | -87.1% (active) | 55.7% | 16.7% |
| Cc1ccc(-c2csc(N/N=C/c3cccs3)n2)cc1 | 100% | 74.4% | 88.8% | 92.5% | 115% | 106% | 92.8% | 104% | 97.1% | 90.4% |
| O=C1[C@@H]2Cc3c([nH]c4ccccc34)[C@H](c3ccc(Br)cc3)N2C(=O)CN1C1CCN(Cc2c(Cl)cccc2Cl)CC1 | 96.3% | 74.2% | 107% | 89% | 120% | 81.3% | 100% | 105% | 102% | 92.8% |
| Cn1c(SCC(=O)c2ccc(Br)cc2)nc2ccccc2c1=O | 97.8% | 85.2% | 111% | 94.9% | 115% | 97.5% | 97.6% | 97.3% | 108% | 96.6% |
| CC1=C(C)C(=O)C(Nc2ccc3c(c2)OCO3)=C(Br)C1=O | 109% | 3.43% (active) | 112% | 69.4% | 105% | 96.7% | 96.8% | 106% | 94.3% | 105% |
| N#C/C(=C\c1cccc2c1OCO2)C(=O)Nc1sc2c(c1C#N)CCCC2 | 111% | 104% | 105% | 95.6% | 123% | 103% | 97.2% | 97% | 110% | 97.5% |
| CC1(C)CC[C@]2(C(=O)NCCCCCCN(CCCN)CCCN)CC[C@]3(C)C(=CC[C@@H]4[C@@]5(C)CC[C@H](O)C(C)(C)[C@@H]5CC[C@]43C)[C@@H]2C1 | 107% | 109% | 103% | 93.7% | 113% | 97.2% | 105% | 102% | 97.6% | 105% |
| Cc1ccc(NC(=O)/C=C/c2ccc(OCCCOc3ccc4c(C)cc(=O)oc4c3)cc2)cc1 | 60.6% | 90.7% | 44.8% | 54.6% | 44.1% | 39.1% | 50.1% | 57.8% | 69.8% | 88.3% |
| CC(C)=CCC[C@](C)(O)[C@H]1CC[C@]2(C)[C@@H]1CC[C@@H]1[C@@]3(C)CC[C@H](N)C(C)(C)[C@@H]3CC[C@]12C | 72.2% | -41.2% (active) | 107% | 85.4% | 53.2% | 86% | 93.2% | 87.9% | 94% | 92.9% |
| Fc1cccc(Cl)c1/C=N/Nc1nc(N/N=C/c2c(F)cccc2Cl)nc(N2CCCCC2)n1 | 61% | 32.3% | -4.19% (active) | 42.1% | -3.38% (active) | 36.7% | 2.57% (active) | 56.3% | 11.7% | 11.9% |
| CCCCOc1ccc(S(=O)(=O)N2CCN(c3nc(C)cc(N4CCOCC4)n3)CC2)cc1 | 16.6% | 44.3% | 107% | 3.79% (active) | 85% | 3.91% (active) | -22.5% (active) | 75.9% | -47.2% (active) | -15.9% (active) |
| C#CCOc1cccc(-c2nc(N)nc(Nc3ccccc3SSc3ccccc3Nc3nc(N)nc(-c4cccc(OCC#C)c4)n3)n2)c1 | 55.2% | 43.5% | 96.8% | 48.1% | 81.8% | -11.5% (active) | -69.8% (active) | 59.2% | 108% | 66.6% |
